PubChem BioAssay
Active and inactive are the calls of the source.

Legend:
[1] = optical density shifts of acrAB sulA E. coli – strain DRC41, OD650, 48 h, E. coli filamentation inducer project, primary screen (AID 1152); details: higher = more signal, called active from +8 up or from −8 down;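 also: E. coli MC1000 strain DRC41 lacking acrAB efflux pump and sulA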
[2] = probe aLefty1 binding on compound microarray – biochemical, small-molecule microarray, 635/667 nm fluorescence, primary screen (AID 1153); details: higher = more signal;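 also: score merges spot fluorescence with signal-to-noise ratio from the scanned slide images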
[3] = plasmodial surface anion channel blockers, osmotic lysis – cell-based, P. falciparum Indochina, OD700, 1 h, primary screen (AID 1154); details: P. falciparum Indochina infected RBC osmotic lysis, higher = more signal, called active from +8 up or from −8 down
[4] = plasmodial surface anion channel blockers, osmotic lysis – cell-based, P. falciparum Indochina, OD700, 2 h, primary screen (AID 1155);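 also: lysis reports solute entry through the parasite surface anion channel PSAC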; details: P. falciparum Indochina infected erythrocytes, higher = more signal, called active from +8 up or from −8 down
[5] = changes in parasitized red cell lysis, either direction – P. falciparum Indochina, OD700, 3 h, PSAC antagonist project, primary screen (AID 1156); details: P. falciparum-infected erythrocytes, osmotic lysis, higher = more signal, called active from +8 up or from −8 down
[6] = plasmodial surface anion channel blockers, osmotic lysis – cell-based, P. falciparum Indochina, OD700, 18 h, primary screen (AID 1157); details: P. falciparum Indochina infected erythrocytes, osmotic lysis OD700, 18 h; higher = more signal, called active from +8 up or from −8 down
[7] = S6 kinase pathway phospho-S6 level changes – cell-based, A549, cytoblot, luminescence, serum-stimulated, primary screen (AID 1158); details: 5 h, higher = more signal;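 also: serum-stimulated A549 lung adenocarcinoma cells; signal is phosphorylated S6 detected by cytoblot immunostaining with HRP secondary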
[8] = molecular target: NADPH oxidase 2 (Homo sapiens) (UniProt P04839); assay: compounds shifting NOX2 Amplex Red fluorescence – cell-based, HEK293-NOX2, PMA-stimulated, NOX inhibitor project, primary screen (AID 1159); details: 45 min, higher = more signal, called active from +8 up or from −8 down; also: test concentration not given here
[9] = molecular target: NADPH oxidase 4 (Homo sapiens) (UniProt Q9NPH5); assay: compounds shifting NOX4 Amplex Red fluorescence – cell-based, HEK293-NOX4, tetracycline-induced, NOX inhibitor project, primary screen (AID 1160); details: HEK293-NOX4, Amplex Red H2O2 fluorescence, 45 min; higher = more signal, called active from +8 up or from −8 down
[10] = molecular target: NADPH oxidase 5 (Homo sapiens) (UniProt Q96PH1); assay: compounds shifting NOX5 Amplex Red fluorescence – cell-based, HEK293-NOX5, NOX inhibitor project, primary screen (AID 1161); details: HEK293-NOX5, ionomycin, 45 min, higher = more signal
[11] = compound effects on lung adenocarcinoma cell viability – A549, calcein-AM fluorescence, 48 h, basal, profiling panel (AID 1162); details: higher = more signal; also: test concentration not given here
[12] = compound effects on differentiated 3T3-L1 adipocyte viability – cell-based, 3T3-L1 adipocytes, calcein-AM fluorescence, 48 h, basal, profiling panel (AID 1163); details: 3T3-L1 adipocytes viability, higher = more signal; also: test concentration not given here
[13] = compound effects on hepatocellular carcinoma cell viability – HepG2, calcein-AM fluorescence, 48 h, basal, profiling panel (AID 1164); details: higher = more signal; also: test concentration not given here
[14] = compound effects on multiple myeloma cell viability – MM1S, calcein-AM fluorescence, 48 h, basal, profiling panel (AID 1165); details: higher = more signal;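 also: viability of MM1S multiple myeloma cells under basal unstimulated conditions; test concentration not given here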
[15] = calcein-AM signal in unstimulated myeloma cells – cell-based, calcein-AM fluorescence, 48 h, PK04 Diversity Set, profiling panel (AID 1166); details: RPMI8226 myeloma viability, higher = more signal;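 also: cells grown under basal conditions without added stimulus; test concentration not given here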
[16] = JC-1 mitochondrial signal, unstimulated HepG2 cells – cell-based, JC-1 fluorescence, 24 h, 100 nL compound, profiling panel (AID 1167); details: HepG2 mitochondrial potential, higher = more signal; also: test concentration not given here
[17] = JC-1 mitochondrial signal, unstimulated adipocytes – cell-based, JC-1 fluorescence, 3T3-L1 adipocytes, 24 h, 100 nL compound, profiling panel (AID 1168); details: JC-1 mitochondrial fluorescence, higher = more signal, called active from +8 up or from −8 down; also: test concentration not given here
[18] = JC-1 mitochondrial signal, unstimulated myeloma cells – cell-based, JC-1 fluorescence, RPMI8226, 24 h, 100 nL compound, profiling panel (AID 1169); details: JC-1 mitochondrial potential fluorescence, higher = more signal; also: test concentration not given here
[19] = JC-1 mitochondrial signal, unstimulated MM1S myeloma – cell-based, JC-1 fluorescence, 24 h, 100 nL compound, profiling panel (AID 1170); details: MM1S mitochondrial potential, higher = more signal; also: test concentration not given here
[20] = resazurin metabolic signal in A549 cells – cell-based, resazurin fluorescence, 24 h, PK04 Diversity Set, profiling panel (AID 1171); details: A549 viability, higher = more signal, called active from +8 up or from −8 down; also: test concentration not given here

NADPH oxidase 2 (Homo sapiens), sequence (P04839 whole entry, looked up): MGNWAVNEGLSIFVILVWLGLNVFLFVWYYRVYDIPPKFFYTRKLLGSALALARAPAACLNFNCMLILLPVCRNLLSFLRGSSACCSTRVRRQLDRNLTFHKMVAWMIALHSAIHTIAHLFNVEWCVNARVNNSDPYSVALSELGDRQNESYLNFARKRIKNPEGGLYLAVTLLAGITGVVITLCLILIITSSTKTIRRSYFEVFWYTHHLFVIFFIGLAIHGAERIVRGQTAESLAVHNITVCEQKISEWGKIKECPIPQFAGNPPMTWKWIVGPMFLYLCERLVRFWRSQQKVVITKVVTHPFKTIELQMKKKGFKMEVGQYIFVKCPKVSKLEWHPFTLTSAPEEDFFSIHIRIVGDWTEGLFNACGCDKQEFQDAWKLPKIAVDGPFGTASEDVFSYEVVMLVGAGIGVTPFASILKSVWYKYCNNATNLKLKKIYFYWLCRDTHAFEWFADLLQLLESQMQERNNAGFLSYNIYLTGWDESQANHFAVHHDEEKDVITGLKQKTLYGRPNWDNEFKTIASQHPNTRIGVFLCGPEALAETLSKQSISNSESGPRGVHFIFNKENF
NADPH oxidase 4 (Homo sapiens), sequence (Q9NPH5 whole entry, looked up): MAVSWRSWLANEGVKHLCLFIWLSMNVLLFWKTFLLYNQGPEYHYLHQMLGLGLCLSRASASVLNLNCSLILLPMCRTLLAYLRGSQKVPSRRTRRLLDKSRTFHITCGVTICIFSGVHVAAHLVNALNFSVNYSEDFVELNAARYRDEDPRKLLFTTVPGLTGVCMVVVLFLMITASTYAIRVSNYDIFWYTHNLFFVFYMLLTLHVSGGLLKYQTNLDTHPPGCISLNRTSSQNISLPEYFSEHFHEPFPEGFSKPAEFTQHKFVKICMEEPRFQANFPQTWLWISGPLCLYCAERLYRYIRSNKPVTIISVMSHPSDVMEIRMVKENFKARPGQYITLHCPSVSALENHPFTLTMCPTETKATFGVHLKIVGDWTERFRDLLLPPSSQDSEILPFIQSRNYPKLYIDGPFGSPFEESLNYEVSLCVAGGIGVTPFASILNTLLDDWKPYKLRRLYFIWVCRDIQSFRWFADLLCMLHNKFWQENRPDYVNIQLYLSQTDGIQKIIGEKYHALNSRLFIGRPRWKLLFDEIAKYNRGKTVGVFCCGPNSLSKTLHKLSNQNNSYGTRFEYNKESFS
NADPH oxidase 5 (Homo sapiens), sequence (Q96PH1 whole entry, looked up): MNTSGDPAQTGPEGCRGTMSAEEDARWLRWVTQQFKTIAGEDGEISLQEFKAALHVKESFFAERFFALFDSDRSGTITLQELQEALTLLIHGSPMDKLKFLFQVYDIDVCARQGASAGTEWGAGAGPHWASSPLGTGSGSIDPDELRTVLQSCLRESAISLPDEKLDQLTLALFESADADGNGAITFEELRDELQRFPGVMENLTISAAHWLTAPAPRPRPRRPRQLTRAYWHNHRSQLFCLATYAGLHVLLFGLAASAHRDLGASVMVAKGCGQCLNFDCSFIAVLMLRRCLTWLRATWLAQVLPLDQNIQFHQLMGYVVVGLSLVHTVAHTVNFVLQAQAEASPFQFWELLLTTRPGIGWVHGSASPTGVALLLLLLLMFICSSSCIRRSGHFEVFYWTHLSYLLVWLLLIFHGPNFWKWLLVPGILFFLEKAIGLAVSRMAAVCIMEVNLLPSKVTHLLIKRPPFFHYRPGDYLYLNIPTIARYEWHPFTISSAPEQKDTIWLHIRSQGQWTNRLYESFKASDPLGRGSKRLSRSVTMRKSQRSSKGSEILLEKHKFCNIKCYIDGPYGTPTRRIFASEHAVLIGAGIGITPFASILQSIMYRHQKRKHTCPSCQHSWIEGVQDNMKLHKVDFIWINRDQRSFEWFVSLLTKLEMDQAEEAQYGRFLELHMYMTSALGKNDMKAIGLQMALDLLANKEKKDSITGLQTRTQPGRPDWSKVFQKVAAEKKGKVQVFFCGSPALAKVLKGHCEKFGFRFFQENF

| Compound | z-score [1] | composite z-score [2] | z-score [3] | z-score [4] | z-score [5] | z-score [6] | z-score [7] | z-score [8] | z-score [9] | z-score [10] | z-score [11] | z-score [12] | z-score [13] | z-score [14] | z-score [15] | z-score [16] | z-score [17] | z-score [18] | z-score [19] | z-score [20] |
| --- | --- | --- | --- | --- | --- | --- | --- | --- | --- | --- | --- | --- | --- | --- | --- | --- | --- | --- | --- | --- |
| C=CCNC(=O)[C@@H]1[C@H]2C(=O)O[C@H](c3ccccc3)[C@H](c3ccccc3)N2[C@H](c2ccc(OCCO)cc2)[C@@]12C(=O)Nc1ccc(C#CCC(C(=O)OC)C(=O)OC)cc12 | 1.13 (inactive) | 0.0973 | 5.24 (inactive) | 1.59 (inactive) | 1.28 (inactive) | 0.653 (inactive) | -0.186 | 2.32 (inactive) | 0.186 (inactive) | 0.236 | -0.305 | 1.09 | 0.22 | -3.45 | -4.16 | 0.644 | 1.39 (inactive) | -0.907 | -1.63 | 1.39 (inactive) |
| CO[C@H]1O[C@H](CO)[C@@H](OC(=O)Nc2ccc(C(F)(F)F)cc2)[C@H](OC(=O)Nc2ccc3c(c2)OCO3)[C@@H]1OC(=O)Nc1ccc2c(c1)OCO2 | -0.112 (inactive) | 0.199 | 25.8 (active) | 15.3 (active) | 3.6 (inactive) | 1.77 (inactive) | -0.176 | -0.794 (inactive) | -0.393 (inactive) | -0.486 | -0.903 | 0.102 | -1.81 | -3.42 | -3.51 | -1.62 | -0.855 (inactive) | -1.32 | -1.36 | -1.99 (inactive) |
| C=C(/C(=C/C[C@H](OC(C)=O)c1ccc(CO)o1)c1cc(C(=O)OC)ccc1OC)C(C)C | 0.376 (inactive) | -0.0559 | 2.48 (inactive) | -1.22 (inactive) | 2.6 (inactive) | -2.17 (inactive) | 2.41 | -1.66 (inactive) | -1.85 (inactive) | -2.34 | -0.431 | 1.4 | -0.812 | -2.37 | -2.03 | 0.256 | 1.13 (inactive) | 0.104 | -0.227 | -0.369 (inactive) |
| COC(=O)[C@@]1(Cc2ccc(F)cc2)[C@H]2c3cc(C(=O)N(C)C)n(Cc4ccc(Cl)c(C(F)(F)F)c4)c3C[C@H]2CN1C(=O)c1ccccc1 | -1.91 (inactive) | 1.54 | 7.17 (inactive) | 2.13 (inactive) | 0.512 (inactive) | 1.72 (inactive) | -0.186 | 0.23 (inactive) | -1.2 (inactive) | 0.627 | -1.16 | -0.207 | -1.04 | -2.26 | -4.06 | 1.96 | -1.47 (inactive) | -0.854 | -1.54 | -1.27 (inactive) |
| C=CCNC(=O)[C@H]1[C@@H]2C(=O)O[C@@H](c3ccccc3)[C@@H](c3ccccc3)N2[C@@H](c2ccccc2OCCO)[C@]12C(=O)Nc1ccc(C#CCCO)cc12 | -0.849 (inactive) | -0.133 | 9.4 (active) | 1.75 (inactive) | -0.56 (inactive) | 0.982 (inactive) | 0.0418 | 1.76 (inactive) | -0.546 (inactive) | 1.93 | 0.126 | 1.04 | -0.543 | -2.03 | -1.91 | -0.651 | -0.936 (inactive) | -0.953 | -0.31 | -0.685 (inactive) |
| COC(=O)[C@H](Cc1ccccc1)N1CC2=C[C@@H](C3CC3)n3c(=O)n(C)c(=O)n3[C@H]2[C@@H]1[C@@H](O)Cc1ccccc1 | -1.32 (inactive) | 0.355 | 11.5 (active) | 2.35 (inactive) | 0.645 (inactive) | 1.58 (inactive) | 0.144 | -0.813 (inactive) | -0.218 (inactive) | -1.71 | 1.97 | -0.375 | 0.888 | 0.378 | -0.473 | 1.49 | -1.06 (inactive) | 0.223 | -0.804 | 0.138 (inactive) |
| C=CCOC(=O)[C@H]1[C@@H]2C(=O)O[C@@H](c3ccccc3)[C@@H](c3ccccc3)N2[C@@H](c2ccc(OCCOC(=O)[C@H]3C[C@H]4C(=O)N[C@@H](CCCC[N+](C)(C)C)C(=O)N4[C@H]3c3ccc(O)cc3)cc2)[C@]12C(=O)Nc1ccc(I)cc12 | -0.535 (inactive) | 0.275 | 3.9 (inactive) | 1.69 (inactive) | -3.16 (inactive) | 0.278 (inactive) | -0.519 | 0.595 (inactive) | 0.72 (inactive) | 0.895 | 0.191 | -0.113 | 0.837 | -0.233 | -0.661 | 0.239 | -0.672 (inactive) | 0.0674 | 0.17 | -0.0807 (inactive) |
